Assay results published in PubChem BioAssay (NCI).
This is part of a sample that, as a whole, favours compounds with a hit. Of some 83,000 tested, about 20% had one in any assay.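 Note: values are percent growth. 100 is the growth of untreated cells, values between 100 and 0 indicate rising inhibition; between -100 and 0 indicates cell death.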 Values without a mark were called inactive. Calls of active or inactive are those of the source. How the source made its calls: active means growth percent below 10; inactive means the rest.

system: HL-60(TB) leukemia; test: NCI-60 one-dose screen, 48 h (100 = growth as untreated, 0 = no growth, -100 = all killed); conditions: 10 µM unless noted

| Structure (SMILES) | growth |
| --- | --- |
| FC(F)(F)c1cccc(Oc2ccc(Nc3ncnc4ccc(OCCCN5CCOCC5)cc34)cc2Cl)c1 | 32.8% |
| COc1cc(F)c(/C=C/c2cc(/C=C/c3cc(OC)c(OC)cc3F)n(-c3cc(F)cc(F)c3)n2)cc1OC | 87.6% |
| CCNc1ncnc2n[nH]nc12 | 94.8% |
| COc1ccc(Cn2cc3c(c2-c2ccc(OC)cc2)CCc2cnoc2-3)cc1 | -6.74% (active) |
| O=C(C(=O)N1CCCCC1)c1ccc(OC2OC(CO)C(O)C(O)C2O)cc1 (centres undefined) | 77.8% |
| COc1ccc(C2=NN(C(=O)c3ccc(S(C)(=O)=O)cc3)C(c3ccc(OC)c(OC)c3)C2)c(OC)c1 (centres undefined) | 69% |
| COc1c(C2CC(=O)Nc3c2c(C)nn3-c2nc3ccccc3[nH]2)cc2c(c1OC)OCO2 (centres undefined) | 20.7% |
| Cc1c(C(=O)Nc2nc3ccccc3[nH]2)cnn1-c1ccccn1 | 58.5% |
| CCCCCC(=C/c1ccccc1)/C=N/N=C(N)N | -30.2% (active) |
| CC(O)c1ncc(/C=C2\SC(=S)N(Cc3ccccc3)C2=O)s1 (centres undefined) | 85.2% |
| Cn1nc(C(F)(F)F)c(-c2cc(C(F)(F)F)cc(C(F)(F)F)c2)c1-c1ccc(OCc2ccc(Cl)cc2)cc1O | -39.9% (active) |
| C/C(=N\NC(=O)c1ccccc1N)c1ccccc1O | 40.8% |
| COc1ccc(/C=C2\N=C3Sc4cc(Cl)ccc4C(=O)N3C2=O)cc1 | 92.4% |
| COc1ccc(C2CC(=O)Oc3c(OC)c4c(c(OC)c32)OCO4)cc1 (centres undefined) | 95.6% |
| NC(CC(=O)O)C(=O)OCc1ccccc1 (centres undefined) | 101% |
| COc1cc2c(Nc3ccc(Br)cc3F)ncnc2cc1OCC1CCN(C)CC1 | 0.964% (active) |
| CNS(=O)(=O)Oc1ccc(-c2sc3cc(OS(=O)(=O)NC)ccc3c2C(=O)c2ccc(OCCN3CCCCC3)cc2)cc1 | 94.8% |
| CCCCC(CCCC)(S(=O)(=O)CC)S(=O)(=O)CC | 94.7% |
| CCCCCOC(=O)c1c(C)[nH]c(/C=C2\N=C(c3ccc[nH]3)C=C2OC)c1C | -14.7% (active) |
| COc1ccc(/C=C2/C(=O)ON=C2C)cc1 | 103% |

| Structure (SMILES) | growth |
| --- | --- |
| Nc1ncc(-c2ccc3ncnc(N4CCc5cc(F)c(Cl)cc54)c3c2)cn1 | 56.5% |
| N=C(N)c1ccc(-c2ccc(-c3cncc4ccccc34)s2)s1 | 13.6% |
| CCOC(=O)c1cc(C(=O)c2cc(OC)c(OC)c(OC)c2)n2c1ccc1c3cccnc3ccc12 | 13.3% |
| O=C(Nc1cccc(-n2ccc3c(NC(=O)c4ccccc4)nccc32)c1)Nc1cc(C(F)(F)F)cc(C(F)(F)F)c1 | -17.6% (active) |
| Cc1ccc(-c2nc(/C=N/Nc3cc(C)nc4ccc(Cl)cc34)c(C)o2)cc1 | -19.6% (active) |
| NNC(=O)c1ccccc1N | 122% |
| O=C(Nc1ccncc1)C(=O)c1cn(S(=O)(=O)c2ccccc2F)c2ccccc12 | 12.7% |
| COc1ccc(-c2c(N)n[nH]c2-c2cc(OC)c(OC)c(OC)c2)cc1 | 15.3% |
| CC(C)(C)c1ccc(OCCCCCCN2CCNCC2)cc1 | 15.2% |
| C=C(C)[C@@H]1CC[C@]2(C(=O)O)CC[C@]3(C)[C@H](CC[C@@H]4[C@@]5(C)CCC(NC(=O)c6cccc(OC(C)=O)c6OC(C)=O)C(C)(C)[C@@H]5CC[C@]43C)[C@@H]12 (some centres undefined) | -13.1% (active) |
| OC(c1cc2cc(Cl)ccc2c2cc(C(F)(F)F)ccc12)C1CCCCN1 (centres undefined) | -61.1% (active) |
| CCOC(=O)CCCCCCCCC(=O)OCC | 97.4% |
| O=C1CCc2c(sc3[nH]c(=S)n(Cc4ccc(Cl)cc4)c(=O)c23)C1 | -5.26% (active) |
| COC(=O)C1=C(C)C(=O)CC1 | 86.7% |
| CC1CC=CCC1C1OCC(C)(C)CO1 (centres undefined) | 91.8% |
| CC(C)CCSc1nc(-c2ccc(F)cc2)c(C#N)c(N2CCCCC2)n1 | 73.1% |
| CC(=O)Nc1ccc(-c2ccc3c(c2)NC(=O)/C3=C\c2ccc[nH]2)cc1 | 95.5% |
| Cc1ccc(C)n1-c1ccsc1C(=O)NNC(=O)CCl | 104% |
| Cc1ccc(-c2nc(-c3cn(C)c4ncccc34)cs2)cc1 | 16.2% [100 µM] |
